In the experiment the test system is Imidazoline I2. The experiment can be described thus: selectivity profile over receptors, transporters, CYPs – biochemical, Ricerca HitProfilingScreen, CYP450, set 2, selectivity assay for GPR7 antagonist project, profiling panel (AID 540345). The note with it: Ricerca radioligand binding/CYP panel, central, at 10 µM, stronger effect = higher value.

Molecules are shown by their SMILES. A number with no mark means an inactive call. How the calls were made is not given here.

This passage reports inhibition results from PubChem BioAssay AID540345 (The Scripps Research Institute Molecular Screening Center, 2011).

For `COc1ccc(Oc2c(Cl)cnn(C3c4ccccc4-c4ccccc43)c2=O)cc1`, the inhibition was 12%.

Usually inhibition stands for the drop in the measured response relative to a control, in per cent.
